Settings in all cases: mRNA level, 48 h; actives raise or lower the signal
Read-out in assay [1]: Alkaline Phosphatase, Placental (ALPP) gene, ALPP (gene 250)
Put plainly: LTEA_HepaRG_ALPP: Life Technologies and Expression Analysis (LTEA) Assay for Alkaline Phosphatase, Placental (ALPP) gene using HepaRG (AID 2283468).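 On AC50: differentiated human HepaRG liver cells in serum-free induction medium.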 The gist of the method:
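ALPP transcript level, measured by qRT-PCR and normalized to three housekeeping genes (ACTB, GAPDH, POLR2A), after 48 h dosing of differentiated HepaRG in serum-free induction medium. Top concentration 100 uM with half-log dilutions (8 points, 0.5% DMSO, duplicates); bidirectional fitting relative to DMSO.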

Read-out in assay [2]: Bcl-2 (BAD) gene, BAD (gene 572)
Put plainly: LTEA_HepaRG_BAD: Life Technologies and Expression Analysis (LTEA) Assay for Bcl-2 (BAD) gene using HepaRG (AID 2283469). Put shortly:
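Read-out: qRT-PCR of BAD mRNA, normalized to three housekeeping genes. Human HepaRG cultures got 48 h chemical exposure in 0.5% DMSO, duplicate eight-point half-log series topping at 100 uM. Gain or loss of signal fitted versus DMSO vehicle.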

Read-out in assay [3]: Bcl-2 (BAX) gene, BAX (gene 581)
Put plainly: LTEA_HepaRG_BAX: Life Technologies and Expression Analysis (LTEA) Assay for Bcl-2 (BAX) gene using HepaRG (AID 2283470). The gist of the method: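 Cells were thawed, plated for 48 h, moved to serum-free induction medium and dosed for 48 h (highest concentration 100 uM, half-log steps, 0.5% DMSO). Total RNA was then analysed for BAX expression by qRT-PCR.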

Read-out in assay [4]: adenosine kinase (ADK) gene, ADK (gene 132)
The assay can be described thus: LTEA_HepaRG_ADK: Life Technologies and Expression Analysis (LTEA) Assay for adenosine kinase (ADK) gene using HepaRG (AID 2283471). Put shortly:
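ADK expression quantified by qRT-PCR, normalised to three housekeeping genes, after 48 h exposure of HepaRG cells to eight concentrations (top 100 uM, half-log steps, duplicate, 0.5% DMSO). Up- or down-regulation fitted relative to vehicle.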

Read-out in assay [5]: Alpha-fetoprotein (AFP) gene, AFP (gene 174)
The assay can be described thus: LTEA_HepaRG_AFP: Life Technologies and Expression Analysis (LTEA) Assay for Alpha-fetoprotein (AFP) gene using HepaRG (AID 2283472). The gist of the method: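 Chemicals were tested on differentiated HepaRG cells for 48 hours at eight concentrations up to 100 uM, with 0.5% DMSO as vehicle. AFP expression was then quantified by qRT-PCR and analyzed for gain or loss relative to DMSO.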

Read-out in another assay: BCL2L11 (gene 10018)
The assay can be described thus: LTEA_HepaRG_BCL2L11: Life Technologies and Expression Analysis (LTEA) Assay for Bcl-2 (BCL2L11) gene using HepaRG (AID 2283473). Put shortly:
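BCL2L11 transcript levels are measured by Fluidigm qRT-PCR, normalized to three housekeeping genes. HepaRG cultures were plated 48 h, then treated 48 h with test chemical (top 100 uM, half-log, 0.5% DMSO vehicle); curves were fitted bidirectionally against DMSO.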

Read-out in assay [6]: Apoptosis regulator Bcl-2 (Homo sapiens) (UniProt P10415)
Put plainly: LTEA_HepaRG_BCL2: Life Technologies and Expression Analysis (LTEA) Assay for Bcl-2 gene using HepaRG (AID 2283475). The gist of the method:
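Plated human HepaRG cells are exposed to test chemicals for 48 h across eight concentrations from 100 uM downward in half-log steps (0.5% DMSO). BCL2 expression is then measured by qRT-PCR with housekeeping normalisation and fitted bidirectionally against vehicle.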

Read-out in assay [7]: Bcl-2 (BID) gene, BID (gene 637)
The assay can be described thus: LTEA_HepaRG_BID: Life Technologies and Expression Analysis (LTEA) Assay for Bcl-2 (BID) gene using HepaRG (AID 2283476). Put shortly:
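Cells are plated, cultured 48 h, switched to serum-free induction medium, then dosed 48 h (100 uM top, half-log steps, 0.5% DMSO). RNA is isolated and BID expression read by qRT-PCR.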

Read-out in the next assay: Caspase-3 (Homo sapiens) (UniProt P42574)
Put plainly: LTEA_HepaRG_CASP3: Life Technologies and Expression Analysis (LTEA) Assay for cysteine-aspartic acid protease (CASP3) using HepaRG (AID 2283477). Put shortly:
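Expression of CASP3 was quantified by TaqMan qRT-PCR against three housekeeping genes (ACTB, GAPDH, POLR2A), bidirectionally versus 0.5% DMSO. HepaRG cultures received compounds in duplicate, top 100 uM with half-log steps, for 48 h in serum-free induction medium.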

Read-out in assay [8]: Cytochrome P450 (CYP24A1), CYP24A1 (gene 1591)
Put plainly: LTEA_HepaRG_CYP24A1: Life Technologies and Expression Analysis (LTEA) Assay for Cytochrome P450 (CYP24A1) using HepaRG (AID 2283478). Put shortly: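 mRNA of CYP24A1 quantified by TaqMan qRT-PCR (ACTB/GAPDH/POLR2A normalization) after 48 h chemical exposure of HepaRG cells, top concentration 100 uM, half-log steps, 0.5% DMSO vehicle, duplicates. Curves fitted bidirectionally against DMSO baseline.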

Read-out in assay [9]: Cytochrome P450 (CYP1A2), CYP1A2 (gene 1544)
Put plainly: LTEA_HepaRG_CYP1A2: Life Technologies and Expression Analysis (LTEA) Assay for Cytochrome P450 (CYP1A2) using HepaRG (AID 2283479). Put shortly: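 CYP1A2 transcript measured by TaqMan qRT-PCR against three housekeeping genes after 48-hour chemical exposure of HepaRG cells. Eight-point half-log series topping at 100 uM in 0.5% DMSO, duplicates; gain or loss fitted relative to vehicle.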

Read-out in assay [10]: cysteine-aspartic acid protease (CASP8), CASP8 (gene 841)
Put plainly: LTEA_HepaRG_CASP8: Life Technologies and Expression Analysis (LTEA) Assay for cysteine-aspartic acid protease (CASP8) using HepaRG (AID 2283480). The gist of the method:
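CASP8 transcript measured by TaqMan qRT-PCR with ACTB/GAPDH/POLR2A normalization, after 48 h chemical exposure of HepaRG cells in serum-free induction medium. Eight concentrations, top 100 uM, half-log steps, 0.5% DMSO vehicle; fits in both directions versus DMSO.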

Read-out in assay [11]: Cytochrome P450 (CYP2B6), CYP2B6 (gene 1555)
Put plainly: LTEA_HepaRG_CYP2B6: Life Technologies and Expression Analysis (LTEA) Assay for Cytochrome P450 (CYP2B6) using HepaRG (AID 2283481). Put shortly: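 CYP2B6 transcript level quantified by qRT-PCR against three housekeeping genes, fitted bidirectionally relative to DMSO. HepaRG cultures received chemicals for 48 h, 8-point half-log series from 100 uM in 0.5% DMSO, duplicate wells, serum-free induction medium.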

Read-out in assay [12]: Cytochrome P450 2C19 (Homo sapiens) (UniProt P33261)
The assay can be described thus: LTEA_HepaRG_CYP2C19: Life Technologies and Expression Analysis (LTEA) Assay for CYP2C19 using HepaRG (AID 2283482). The gist of the method:
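CYP2C19 transcript levels by qRT-PCR, normalized to three housekeeping genes, in HepaRG cells after 48 h chemical exposure. Eight-point half-log series topping at 100 uM, 0.5% DMSO vehicle. Increases and decreases both fitted against DMSO.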

Read-out in a further assay: CYP2C8 (gene 1558)
Put plainly: LTEA_HepaRG_CYP2C8: Life Technologies and Expression Analysis (LTEA) Assay for CYP2C8 using HepaRG (AID 2283483). The gist of the method: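 CYP2C8 expression measured by TaqMan qRT-PCR and normalized to three housekeeping genes. HepaRG cultures were treated for 48 h with an eight-point half-log series topping at 100 uM, vehicle 0.5% DMSO, duplicates; fitted both directions against DMSO.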

Read-out in the next assay: CYP2C9 (gene 1559)
The assay can be described thus: LTEA_HepaRG_CYP2C9: Life Technologies and Expression Analysis (LTEA) Assay for CYP2C9 using HepaRG (AID 2283484). Put shortly:
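CYP2C9 transcript level, quantified by TaqMan qRT-PCR against three housekeeping genes, was fitted bidirectionally relative to 0.5% DMSO. HepaRG cultures were treated 48 h, in duplicate, at eight half-log concentrations topping at 100 uM.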

Read-out in another assay: CYP2E1 (gene 1571)
The assay can be described thus: LTEA_HepaRG_CYP2E1: Life Technologies and Expression Analysis (LTEA) Assay for CYP2E1 using HepaRG (AID 2283485). The gist of the method: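 Readout is qRT-PCR of CYP2E1 mRNA, normalized to three housekeeping genes and fitted bidirectionally against 0.5% DMSO. HepaRG cells were dosed 48 h at eight concentrations, highest 100 uM with half-log dilutions.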

Read-out in the next assay: CYP4A11 (gene 1579)
Put plainly: LTEA_HepaRG_CYP4A11: Life Technologies and Expression Analysis (LTEA) Assay for CYP4A11 using HepaRG (AID 2283486). The gist of the method: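 Readout is CYP4A11 transcript level by qRT-PCR, normalized to three housekeeping genes and fitted bidirectionally against 0.5% DMSO. Human HepaRG cells were treated 48 h, in duplicate, with an 8-point half-log series topping at 100 uM.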

Read-out in assay [13]: Cytochrome P450 3A4 (Homo sapiens) (UniProt P08684)
Put plainly: LTEA_HepaRG_CYP3A4: Life Technologies and Expression Analysis (LTEA) Assay for CYP3A4 using HepaRG (AID 2283487). The gist of the method:
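Differentiated HepaRG cells, plated 48 h, then dosed 48 h in serum-free induction medium with 0.5% DMSO, 8 half-log concentrations up to 100 uM, duplicate. CYP3A4 mRNA by qRT-PCR, normalized to ACTB/GAPDH/POLR2A; bidirectional fit versus DMSO.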

Active and inactive are the calls of the source. How the source made its calls: active means hit-call score of the fitted dose curve at least 0.9, where 1 is the maximum; inactive means score below 0.9.

Cytochrome P450 2C19 (Homo sapiens), sequence (P33261 whole entry, looked up): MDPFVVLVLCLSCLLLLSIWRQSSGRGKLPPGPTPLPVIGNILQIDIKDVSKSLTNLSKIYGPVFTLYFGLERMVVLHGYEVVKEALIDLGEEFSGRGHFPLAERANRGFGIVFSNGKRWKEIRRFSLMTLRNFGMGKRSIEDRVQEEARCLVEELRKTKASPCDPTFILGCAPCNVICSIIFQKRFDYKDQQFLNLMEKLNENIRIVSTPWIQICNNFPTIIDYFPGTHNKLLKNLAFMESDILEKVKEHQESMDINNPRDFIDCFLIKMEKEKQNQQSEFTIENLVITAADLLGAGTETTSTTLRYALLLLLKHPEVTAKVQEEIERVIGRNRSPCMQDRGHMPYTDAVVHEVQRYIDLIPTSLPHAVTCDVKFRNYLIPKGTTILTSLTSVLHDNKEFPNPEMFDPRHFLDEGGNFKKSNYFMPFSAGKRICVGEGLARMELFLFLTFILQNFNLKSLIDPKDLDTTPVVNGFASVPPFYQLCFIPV
Cytochrome P450 3A4 (Homo sapiens), sequence (P08684 whole entry, looked up): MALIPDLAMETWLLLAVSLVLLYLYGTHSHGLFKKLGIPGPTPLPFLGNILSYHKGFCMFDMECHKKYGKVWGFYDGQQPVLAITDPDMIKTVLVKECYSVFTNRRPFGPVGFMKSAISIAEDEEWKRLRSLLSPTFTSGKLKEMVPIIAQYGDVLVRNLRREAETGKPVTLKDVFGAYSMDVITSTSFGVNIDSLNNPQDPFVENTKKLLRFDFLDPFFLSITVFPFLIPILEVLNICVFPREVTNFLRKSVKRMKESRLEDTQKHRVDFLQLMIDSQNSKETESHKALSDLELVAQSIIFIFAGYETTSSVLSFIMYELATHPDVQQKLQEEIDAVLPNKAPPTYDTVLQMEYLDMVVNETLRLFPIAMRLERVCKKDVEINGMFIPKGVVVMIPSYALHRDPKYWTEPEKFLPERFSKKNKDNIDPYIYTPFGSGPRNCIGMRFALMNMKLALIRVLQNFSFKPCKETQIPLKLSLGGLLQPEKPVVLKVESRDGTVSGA
Apoptosis regulator Bcl-2 (Homo sapiens), sequence (P10415 whole entry, looked up): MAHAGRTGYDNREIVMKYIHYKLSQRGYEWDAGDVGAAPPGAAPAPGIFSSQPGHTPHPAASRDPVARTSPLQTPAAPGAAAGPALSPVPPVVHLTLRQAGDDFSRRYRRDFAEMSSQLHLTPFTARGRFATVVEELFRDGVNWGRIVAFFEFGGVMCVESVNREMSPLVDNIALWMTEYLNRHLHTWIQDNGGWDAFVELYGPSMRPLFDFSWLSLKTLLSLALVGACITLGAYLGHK
Caspase-3 (Homo sapiens), sequence (P42574 whole entry, looked up): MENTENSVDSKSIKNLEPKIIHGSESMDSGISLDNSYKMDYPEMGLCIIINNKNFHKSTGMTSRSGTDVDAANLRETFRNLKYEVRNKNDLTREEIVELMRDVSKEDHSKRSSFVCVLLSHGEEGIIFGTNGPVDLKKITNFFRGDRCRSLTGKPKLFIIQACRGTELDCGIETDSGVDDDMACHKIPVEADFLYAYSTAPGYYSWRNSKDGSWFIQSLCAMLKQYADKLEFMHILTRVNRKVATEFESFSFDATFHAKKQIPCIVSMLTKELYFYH

One may read the AC50 as the midpoint of the concentration-response curve, whichever way the signal moves. `CS/C(C)=N/OC(=O)N(C)SN(C)C(=O)O/N=C(\C)SC`: the compound was called inactive (in assay [1]; in [2]; in [3]; in assay [4]; in assay [5]; with BCL2L11 (gene 10018)). For the same compound, the outcome (in assay [6]; in assay [7]; with Caspase-3 (Homo sapiens); in assay [8]; in assay [9]; in [10]) was inactive. The outcome (in assay [11]; in assay [12]; in the assay with CYP2C8 (gene 1558); with CYP2C9 (gene 1559); with CYP4A11 (gene 1579); in assay [13]) was inactive. Besides, the concentration at half-maximal activity (AC50) with CYP2E1 (gene 1571) was 9.92 µM (active).
On to `C=CCC1=C(C)[C@@H](OC(=O)[C@@H]2[C@@H](C=C(C)C)C2(C)C)CC1=O`, for which the AC50 in assay [1] is 81.2 µM (active); in assay [5] it was 50 µM (active); in assay [11] it was 85.4 µM (active); in the assay with CYP2E1 (gene 1571), 62.1 µM (active); in the assay with CYP4A11 (gene 1579), 88.3 µM (active). Moreover, the outcome (in assay [2]; in [3]; in assay [4]; in the assay with BCL2L11 (gene 10018); in assay [6]; in [7]) was inactive. In addition, the outcome (with Caspase-3 (Homo sapiens); in assay [8]; in assay [9]; in assay [10]; in assay [12]; with CYP2C8 (gene 1558)) was inactive. The compound was classed as inactive (with CYP2C9 (gene 1559); in [13]).
As for `CNC(=O)ON=CC(C)(C)SC`, the call (in assay [1]; in [2]; in assay [3]; in [4]; in assay [5]; with BCL2L11 (gene 10018)) was inactive. In addition, the outcome (in assay [6]; in [7]; with Caspase-3 (Homo sapiens); in assay [8]; in assay [9]; in assay [10]) was inactive. Moreover, the result (in assay [12]; in the assay with CYP2C8 (gene 1558); with CYP2C9 (gene 1559); with CYP2E1 (gene 1571); in the assay with CYP4A11 (gene 1579); in assay [13]) was inactive. Further, the AC50 in assay [11] was 50 µM (active).

(Values after PubChem BioAssay (EPA / NIEHS).)
